KKLEB tox = CF airway cell cytotoxicity counter-screen. KKLEB CF airway cells viability, ATPlite luminescence, overnight; stronger effect = lower value; cells stimulated with P. aeruginosa culture filtrate. activity change (cytotoxicity), % at 5 µM. 360,000 tested, 0.36% active;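 active = corrected activity change at or below -50% at 5 µM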
Shn3 3UTR inh = reduces Shn3 3'UTR luciferase signal in osteoblasts. inhibition, % at 12.5 µM. Clone20 osteoblast Shn3 3'UTR firefly luciferase, 24 h. 360,000 tested, 0.52% active. AID 588674;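 active = mean inhibition of at least 75% with every replicate also reaching 75%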;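 note: 0% = median of neutral control wells and 100% = pilot-screen positive control compound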
Peg3 promoter = reduces Peg3 promoter-driven luciferase expression in HeLa; HeLa PEG-Prom luciferase reporter, luminescence, overnight; 360,000 tested, 1.7% active; AID 588405; inhibition, % at 20 µM;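 active = inhibition of at least 50% at 20 µM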
CF NFkB inh = inhibitors of cystic fibrosis induced NF-kB | AID 588850 | inhibition, % at 5 µM | 360,000 tested, 0.86% active | KKLEB NF-kB-GFP reporter, PAF-induced, GFP fluorescence overnight;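 active = at least 50% inhibition at 5 µM, scaled per plate between neutral and stimulator controls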;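 note: PAF is a Pseudomonas aeruginosa culture filtrate used as stimulus; plate controls were PAF-stimulated DMSO wells for no effect and unstimulated DMSO wells for full effect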
HIF-2a block = blocks HIF-2a reporter activity. 786-0 RCC cells HIF-2a reporter, luciferase luminescence, overnight. 360,000 tested, 0.72% active. inhibition, % at 18.8 µM;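 active = inhibition of the luminescence signal of 40% or more relative to plate controls, in a single-dose primary screen at 18.75 µM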
Mdm2 MdmX conf = confirmation of inhibitors of human Mdm2/MdmX interaction, set 2; shares compounds with HIF-2a block; SaOS-2 split-luciferase Mdm2/MdmX complementation, luminescence; inhibition, % at 8 µM; 740 tested, 99% active; AID 504601;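 active = mean inhibition of the luminescence signal across two replicates at or above 26 percent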
Target sequence (O15151 whole entry, looked up): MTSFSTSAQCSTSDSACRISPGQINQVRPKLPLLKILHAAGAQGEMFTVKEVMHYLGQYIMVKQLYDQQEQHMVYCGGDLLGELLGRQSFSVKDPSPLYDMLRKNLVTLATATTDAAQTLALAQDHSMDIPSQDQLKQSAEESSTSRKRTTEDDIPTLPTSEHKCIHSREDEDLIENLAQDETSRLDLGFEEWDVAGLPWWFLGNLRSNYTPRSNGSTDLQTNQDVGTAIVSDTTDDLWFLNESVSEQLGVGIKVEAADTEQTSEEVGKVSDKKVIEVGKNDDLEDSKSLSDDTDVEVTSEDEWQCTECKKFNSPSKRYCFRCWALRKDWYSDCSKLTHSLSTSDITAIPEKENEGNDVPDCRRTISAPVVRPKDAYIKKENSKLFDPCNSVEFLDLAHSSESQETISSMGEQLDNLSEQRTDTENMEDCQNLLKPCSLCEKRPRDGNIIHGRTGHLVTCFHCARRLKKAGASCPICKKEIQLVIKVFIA
Target sequence (Q00987 whole entry, looked up): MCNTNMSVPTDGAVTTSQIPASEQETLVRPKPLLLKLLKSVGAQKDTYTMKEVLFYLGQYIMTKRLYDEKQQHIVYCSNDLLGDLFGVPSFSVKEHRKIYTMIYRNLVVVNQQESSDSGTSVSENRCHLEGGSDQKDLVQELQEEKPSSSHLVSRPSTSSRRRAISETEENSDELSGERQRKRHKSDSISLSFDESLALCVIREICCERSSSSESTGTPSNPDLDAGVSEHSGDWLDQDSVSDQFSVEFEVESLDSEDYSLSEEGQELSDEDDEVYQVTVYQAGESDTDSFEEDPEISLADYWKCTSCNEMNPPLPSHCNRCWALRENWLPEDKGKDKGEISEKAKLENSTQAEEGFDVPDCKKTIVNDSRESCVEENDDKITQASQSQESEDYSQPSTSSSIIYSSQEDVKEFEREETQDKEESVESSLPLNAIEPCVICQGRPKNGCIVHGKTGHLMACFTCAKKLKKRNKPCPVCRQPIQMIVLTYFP
HIF-2a conf = confirmation of HIF-2a inhibitors; shares compounds with HIF-2a block; 786-0 RCC cells, HIF-2a luciferase reporter luminescence, overnight; inhibition, % at 18.8 µM; 1,800 tested, 56% active; AID 651580;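 active = mean inhibition across four replicates of at least 40 percent at the single tested concentration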
HIF-1a counter = HIF-1a inhibition counter-screen for HIF-2a hits. 1,800 tested, 72% active. AID 651589. MiaPaCa-2 HIF-1a luciferase reporter, desferoxamine, overnight. shares compounds with HIF-2a block. inhibition, % at 18.8 µM;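 active = mean inhibition of the reporter signal across four replicates at the single tested dose of 50% or more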
* hit, by the source's call; . = no result given. Most compounds without a hit are left out; they make up all but 2.6% or so of the library.

SMILES	KKLEB tox	Shn3 3UTR inh	Peg3 promoter	CF NFkB inh	HIF-2a block	HIF-2a conf	HIF-1a counter	others
CCOC(=O)COc1ccc(S(=O)(=O)N2CCc3ccccc3C2)cc1	-10	-7	8	16	44*	15	-2
COC(=O)COc1ccc(S(=O)(=O)N2CCN(c3ccc(OC)cc3)CC2)cc1	-8	-1	4	22	8	.	.
O=C(COC(=O)c1ccc(NS(=O)(=O)c2ccc(F)c(F)c2)cc1)NCC1CCCO1 (stereo unspecified)	9	-9	14	-5	45*	-9	13
CN(Cc1nccs1)C(=O)C1CCC(=O)N(Cc2ccccc2F)C1 (stereo unspecified)	3	2	-4	8	-11	.	.
CCCCCCCCCCCCCCCC[n+]1ccc(C(N)=O)cc1	-69*	69	98*	63*	80*	53*	100*	Mdm2 MdmX conf=100*
NC(=O)C1CCN(C(=O)c2cc3ccccc3cc2O)CC1	8	2	4	-21	7	.	.
O=C(/C=C\Nc1cccc(F)c1)c1cccs1	-9	-77	-226	0	-229	.	.
CCNc1ccc(C(=O)OCC)cc1NC(=O)c1cccc(S(=O)(=O)N2CCOCC2)c1	7	13	-3	-13	-6	.	.
C=CCSc1nc(C)c(CCCC)c(=O)[nH]1	9	1	-3	-2	8	.	.
CC(C)(C)C(=O)Cn1ncc(Cl)c(Cl)c1=O	-18	34	104*	46	95*	-12	106*
COc1ccccc1-c1csc2ncnc(Sc3nnnn3C)c12	-14	13	31	10	20	.	.
CCOC(=O)COc1ccc(S(=O)(=O)N2CCN(c3ccc(F)cc3)CC2)cc1	2	-12	2	-14	43*	-1	0
CC(C)C(N)c1csc(NC(=O)Nc2cccc(Cl)c2)n1 (stereo unspecified)	-29	-45	24	13	-41	.	.
COC(=O)[C@]12CCCCC=C1N(Cc1ccc(Cl)cc1Cl)C(=O)[C@H](CC(=O)NCC1CCCCC1)C2	.	.	.	.	1	.	.
Oc1ccc(N=Nc2ccc3c(c2)OCCO3)c2cccnc12	-3	93*	-6	-3	26	.	.	Mdm2 MdmX conf=89*
O=C(Nc1ccc(NC(=O)c2ccco2)cc1)c1ccc2c(c1)OCCO2	11	8	-37	10	46*	69*	11
OC(CNCC(c1ccco1)N1CCCCC1)c1ccccc1 (stereo unspecified)	-6	-3	6	0	3	.	.
N#C/C(=N\Nc1ccc(Cl)cc1)C(=O)c1ccccc1	-35	8	-22	29	-167	.	.
C=CCn1c(C)cc(C(=O)Cn2ncc(Cl)c(Cl)c2=O)c1C	-54*	64	101*	88*	94*	3	105*
CC(C)c1ccc(/C=C(\c2nc3ccccc3[nH]2)S(=O)(=O)c2ccccc2)cc1	-68*	92*	104*	93*	90*	98*	104*	Mdm2 MdmX conf=103*
Cc1ccc(NC2=C/C(=N\S(=O)(=O)c3cccs3)c3ccccc3C2=O)c(C)c1	-102*	98*	111*	96*	71*	.	.	Mdm2 MdmX conf=101*
CCCCn1nnnc1C(c1cc2ccccc2o1)N1CCN(c2ncccc2C#N)CC1 (stereo unspecified)	.	.	.	.	2	.	.
COC(=O)CCCNC(=O)CCc1nnc(-c2ccc(-c3ccccc3)cc2)o1	12	22	-90	-18	48*	52*	26
CCOc1ccc(OCC)c(NC(=O)C2C3C=CC(O3)C2C(=O)NCc2ccco2)c1 (stereo unspecified)	-15	-42	-17	1	-38	.	.
O=C(NCCc1ccccc1)C(c1cccs1)N(C(=O)CCl)c1ccc(Cl)cc1 (stereo unspecified)	-89*	57	109*	105*	92*	97*	108*	Mdm2 MdmX conf=103*
O=C(Nc1cc(Cl)cc2c1-c1ccc(Cl)cc1C2O)C(Cl)Cl (stereo unspecified)	8	49	95*	-63	45*	-79	72*
